Source: PubChem
Shown are actives, neighbours in structure and some others; about 18% of the full set was active somewhere.
Gal4-VP16 FLuc: inhibits Gal4-VP16 luciferase reporter, ROR gamma counter-screen. Drosophila S2 Gal4-VP16 UAS-luciferase, luminescence, 20 h. Potency, µM (titrated, usually from 53.6 µM), for inactives: top-dose activity, negative = inhibition, usual class: inhibitors. 310,000 tested, 3.5% active;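 also: Gal4-VP16 expression switched on by copper sulfate through the metallothionein promoter; potency is read from the fitted curve at half-maximal effect; nearly all actives have a fitted effect of over 50% in size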
LDHA inh: LDHA (human) enzyme inhibition; P00338; purified LDHA, NADH/diaphorase-resazurin fluorescence; stronger effect = lower value; activity change, % (values are at about 110 or 230 µM); 480,000 tested, 0.15% active; in the data active = activity change below about -30%; inconclusive = mostly about -25% to -30%;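 also: plate controls were DMSO wells for no effect and wells without enzyme for full effect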
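Human LDH5 (2 nM) was incubated with 0.06 mM NADH and 0.2 mM pyruvate for 5 min at room temperature in Tris pH 7.4. Remaining NADH was coupled through diaphorase/resazurin, and resorufin fluorescence was read at 0 and 20 min.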
DT40 TDP1 CPT: growth inhibition of DT40 Tdp1-/-;hTDP1 cells with camptothecin (screen for TDP1 inhibitors); chicken DT40 Tdp1-/-;hTDP1 cells + 20 nM CPT, ATP luminescence, 48 h; Potency, µM (top dose mostly 46.2 µM), for inactives: at the highest dose activity change, negative = growth inhibition, most hits filed as inhibitors; 420,000 tested, 12% active; AID 686979; also: potency is read from the fitted curve at half-maximal effect; nearly all actives have a fitted effect of over 55% in size
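Chicken DT40 Tdp1-/- cells complemented with human TDP1, 400 cells/well, exposed to compounds plus 20 nM camptothecin for at least 48 h at 37 C; viability read as ATP content by CellTiter-Glo luminescence.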
DT40 TDP1 no CPT: qHTS for Inhibitors of human tyrosyl-DNA phosphodiesterase 1 (TDP1): qHTS in cells in absence of CPT; DT40 Tdp1-/- hTDP1 cells, no CPT, ATP luminescence, 48 h; Potency, µM (series often up to 46.2 µM), for the others: top-dose activity change, negative = growth inhibition, usual class: inhibitors; 420,000 tested, 15% active; AID 686978, 2013; also: potency is read from the fitted curve at half-maximal effect; nearly all actives have a fitted effect of over 55% in size
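Compound effects on proliferation are scored in DT40 Tdp1-/-;hTDP1 cells in the absence of CPT. ATP levels (CellTiter-Glo luminescence) are recorded after a ≥48 hr, 37 °C incubation.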
RORgamma inh: inhibitors of mouse ROR gamma transcriptional activity | Drosophila S2 Gal4-RORgamma UAS-luciferase reporter, 20 h | Potency, µM (titrated, usually from 53.6 µM), inactives show at the top dose activity change, negative = inhibition, actives largely listed as inhibitors | 310,000 tested, 5.4% active | AID 2551; also: potency is read from the fitted curve at half-maximal effect; nearly all actives have a fitted effect of over 60% in size
Target sequence (P51450 whole entry, looked up, the tested form may be a part): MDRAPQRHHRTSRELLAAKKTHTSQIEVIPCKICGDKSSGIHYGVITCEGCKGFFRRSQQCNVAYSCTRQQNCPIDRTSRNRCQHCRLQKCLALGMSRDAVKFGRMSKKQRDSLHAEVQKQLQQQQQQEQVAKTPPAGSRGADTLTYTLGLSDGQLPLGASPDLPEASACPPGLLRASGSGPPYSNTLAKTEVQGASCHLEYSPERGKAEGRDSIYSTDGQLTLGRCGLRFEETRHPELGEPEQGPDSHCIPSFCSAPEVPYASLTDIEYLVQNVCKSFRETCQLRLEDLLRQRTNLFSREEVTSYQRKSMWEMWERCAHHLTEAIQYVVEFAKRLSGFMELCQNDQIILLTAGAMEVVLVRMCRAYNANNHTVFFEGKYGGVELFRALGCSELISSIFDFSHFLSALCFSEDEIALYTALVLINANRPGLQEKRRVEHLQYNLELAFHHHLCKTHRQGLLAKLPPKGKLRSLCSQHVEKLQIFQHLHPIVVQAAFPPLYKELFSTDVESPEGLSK
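Compounds are pin-transferred onto Drosophila Schneider cells expressing a copper-inducible Gal4–ROR gamma transactivation domain fusion. After 1 hr, copper sulfate is added to 700 uM final; luciferase is read 20 hr later.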
IL1B secr inh: inflammasome signaling inhibition, IL-1 beta readout; THP-1 LPS/ATP IL-1B secretion, AlphaLISA, 16 h; stronger effect = lower value; activity change, % at 57.5 µM; 360,000 tested, 4.7% active; AID 743279; in the data active = activity change below about -50%; inconclusive = mostly about -30% to -49%
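Secreted IL-1B measured by AlphaLISA bead assay after 16 h compound exposure of THP-1 cells; compounds (final up to 57.5 uM) added 1 h before LPS (250 ng/mL) and ATP (1.25 mM) stimulation; lower signal means less secretion.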
* marks the source's active call; other numbers are inactive results; [ ] = remark or other dose. Unless noted, calls follow the shape of the dose curve; as a rule, active = well fitted curve in the direction sought with a large enough effect; inconclusive = small, poorly fitted or top-dose-only effect, or another doubt; inactive = no such curve, though single readings can be large; an effect the other way counts as inactive or inconclusive. Unless noted, % is scaled to controls: 0 for no effect and ±100 for the full control effect.

Results for Fc1ccc(OCc2nnc3sc(COc4ccccc4)nn23)cc1 ?
LDHA inh: 13

What do the screens show for `COc1ccc(NC(=O)CSc2nccn2-c2cccc(OC)c2)cc1`?
Gal4-VP16 FLuc: 5%; LDHA inh: -6; DT40 TDP1 CPT: 4%; DT40 TDP1 no CPT: -28%; RORgamma inh: -1%; IL1B secr inh: -7

How did Cc1c(C)n(Cc2ccccc2)c2ccc(C(=O)NCc3ccco3)cc12 do in these assays?
LDHA inh: 3; DT40 TDP1 CPT: inconclusive; DT40 TDP1 no CPT: 16µM*

Results for COC[C@@H]1CCCN1c1ccc2c(c1)O[C@H](COCc1ccccc1)CN([C@@H](C)c1ccccc1)S2(=O)=O ?
LDHA inh: -8; DT40 TDP1 CPT: 2.6µM*; DT40 TDP1 no CPT: 3.7µM*; IL1B secr inh: 20

Results for COc1ccc(NS(=O)(=O)c2cc(-c3onc(C)c3C)ccc2C)c(OC)c1 ?
LDHA inh: -9; DT40 TDP1 CPT: inconclusive; DT40 TDP1 no CPT: inconclusive

Results for C/C(=C\c1cccs1)C(=O)c1c(C)cc(C)[nH]c1=O ?
Gal4-VP16 FLuc: -1%; LDHA inh: -3; DT40 TDP1 CPT: 0%; DT40 TDP1 no CPT: 24%; RORgamma inh: 5%; IL1B secr inh: -3

How did CCN(CC)CCNCC1C(=O)O[C@@H]2C[C@@]3(C)CCC[C@H](C)C3=C[C@H]12 (stereo partly drawn) do in these assays?
Gal4-VP16 FLuc: 0%; LDHA inh: -2; DT40 TDP1 CPT: inconclusive; DT40 TDP1 no CPT: 13µM*; RORgamma inh: 5%

What do the screens show for `COc1ccc(/C=C/c2nc3ccccc3c(=O)n2-c2cccc(C(=O)O)c2)cc1`?
Gal4-VP16 FLuc: -2%; LDHA inh: -7; DT40 TDP1 CPT: -13%; DT40 TDP1 no CPT: -11%; RORgamma inh: 5%; IL1B secr inh: -5

What do the screens show for `Cc1cc(C)n(CC(=O)N/N=C/c2ccc([N+](=O)[O-])s2)n1`?
Gal4-VP16 FLuc: 8%; LDHA inh: 16; DT40 TDP1 CPT: 23µM*; DT40 TDP1 no CPT: inconclusive; RORgamma inh: -11%; IL1B secr inh: inconclusive

Results for CCOC(=O)C(NC(=O)C1Cc2ccccc2C(=O)O1)C(=O)OCC (stereo not drawn) ?
LDHA inh: -6

How did Cc1cccn2c(=O)c(/C=C(\C#N)c3nc4ccccc4s3)c(Oc3ccc(Br)cc3)nc12 do in these assays?
LDHA inh: 10; DT40 TDP1 CPT: 7.3µM*; DT40 TDP1 no CPT: 6.5µM*

What do the screens show for `CCCCC(=O)Nc1ccc(C(=O)Nc2nc(CC(=O)OCC)cs2)cc1`?
Gal4-VP16 FLuc: 4%; LDHA inh: 2; DT40 TDP1 CPT: 22µM*; DT40 TDP1 no CPT: inconclusive; RORgamma inh: -4%; IL1B secr inh: -11

How did Cc1ccc2nc(Cl)c3cc(C(=O)NCCCN4CCCC4)sc3c2c1 do in these assays?
Gal4-VP16 FLuc: -12%; LDHA inh: 7; DT40 TDP1 CPT: 5.8µM*; DT40 TDP1 no CPT: 5.8µM*; RORgamma inh: 2%; IL1B secr inh: -20

Results for O=C(Nc1ccc(F)cc1F)c1cc2ccc3cccnc3c2[nH]1 ?
LDHA inh: -3; DT40 TDP1 CPT: 2.9µM*; DT40 TDP1 no CPT: inconclusive

Results for C=CCn1c(-c2ccc(C)cc2)nc2ccccc21 ?
Gal4-VP16 FLuc: -6%; LDHA inh: -4; DT40 TDP1 CPT: 15µM*; DT40 TDP1 no CPT: 21µM*; RORgamma inh: inconclusive; IL1B secr inh: -17

What do the screens show for `O=C(NCc1ccco1)c1cc2ccc(Cl)cc2[nH]1`?
LDHA inh: -7

What do the screens show for `CCn1nc(C(=O)OC(C)C(=O)c2c[nH]c3ccccc23)c2ccccc2c1=O` (stereo not drawn)?
LDHA inh: -7

How did CC1=NN(c2nc(C)cc(C)n2)C(=O)C1Cc1ccc(Cl)cc1 (stereo not drawn) do in these assays?
LDHA inh: -36*

How did O=C(CSc1nc2ccccc2n1Cc1cccc(C(F)(F)F)c1)NCc1ccccc1 do in these assays?
LDHA inh: 0; DT40 TDP1 CPT: 18µM*; DT40 TDP1 no CPT: inconclusive

Results for Cc1cc(C)c(OCCCCN(C)Cc2ccccc2)c(C)c1 ?
Gal4-VP16 FLuc: -5%; LDHA inh: -8; DT40 TDP1 CPT: inconclusive; DT40 TDP1 no CPT: 23µM*; RORgamma inh: 19%[1.91 µM]; IL1B secr inh: -2

How did COc1cc(C(=O)Nc2scc(-c3ccccc3)c2C(=O)O)cc(OC)c1OC do in these assays?
Gal4-VP16 FLuc: -5%; LDHA inh: -11; DT40 TDP1 CPT: inconclusive; DT40 TDP1 no CPT: 13µM*; RORgamma inh: 2%[1.91 µM]; IL1B secr inh: -29

What do the screens show for `CCOc1ccc(CN2CCN(Cc3cnc(-c4ccccc4)s3)CC2CCO)cc1` (stereo not drawn)?
Gal4-VP16 FLuc: -2%; LDHA inh: -1; DT40 TDP1 CPT: inconclusive; DT40 TDP1 no CPT: 21µM*; RORgamma inh: -1%; IL1B secr inh: 8

Results for Cn1c(=O)c2c(ncn2CCC(=O)Nc2ccc(F)c(F)c2)n(C)c1=O ?
LDHA inh: 6

Results for C(=Cc1c[nH]c2ccccc12)c1ccc2ccccc2n1 ?
LDHA inh: -7; DT40 TDP1 CPT: inconclusive; DT40 TDP1 no CPT: inconclusive; IL1B secr inh: -26

Results for CCc1nn2c(=O)cc(COC(=O)c3ccc(NC(=O)COc4ccc(C)cc4)cc3)nc2s1 ?
LDHA inh: -2; DT40 TDP1 CPT: inconclusive; DT40 TDP1 no CPT: 16µM*

Results for CN(O)/C=C1\C(=O)Nc2ccccc21 ?
Gal4-VP16 FLuc: -1%; LDHA inh: 9; DT40 TDP1 CPT: -9%; DT40 TDP1 no CPT: -31%; RORgamma inh: 10%; IL1B secr inh: 18

Results for COc1ccc(NC(=O)CSc2nnc(C3CCCCC3)n2N)c(OC)c1 ?
Gal4-VP16 FLuc: -7%; LDHA inh: -2; DT40 TDP1 CPT: -3%; DT40 TDP1 no CPT: 12%; RORgamma inh: 4%; IL1B secr inh: 23

What do the screens show for `COCCn1c(SCC(=O)Nc2ccc(C)cc2Br)nc2ccsc2c1=O`?
LDHA inh: 5

How did O=C(/C=C/c1ccc2ccccc2n1)c1cc(Br)ccc1O do in these assays?
Gal4-VP16 FLuc: -6%; LDHA inh: 0; DT40 TDP1 CPT: 12µM*; DT40 TDP1 no CPT: inconclusive; RORgamma inh: 0%; IL1B secr inh: 44

Results for O=C(NCC1OCCc2ccccc21)c1cc(COc2c(F)cccc2F)on1 (stereo not drawn) ?
Gal4-VP16 FLuc: 4%; LDHA inh: -1; DT40 TDP1 CPT: -9%; DT40 TDP1 no CPT: 16µM*; RORgamma inh: 39%; IL1B secr inh: -7
